# Assay outcomes as filed in PubChem.
# sEH activator – soluble epoxide hydrolase (human) activation | P34913 | purified human sEH enzymatic activity, activator screen | activation, % at 2 µM | 91,000 tested, 0.04% active | AID 717; in the data active = activation above about 37%
# sEH inh – inhibitors of human soluble epoxide hydrolase; inhibition, % at 2 µM; AID 707; 91,000 tested, 0.34% active; P34913; recombinant human sEH enzymatic activity assay; in the data active = inhibition above about 80%
# CYP2C9 inhib – blocks human cytochrome P450 2C9; P11712; CYP2C9 Supersomes, luciferin-H conversion, luminescence; inhibition, % at 5 µM; 96,000 tested, 20% active;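 active = blocking of liver enzyme CYP2C9 beyond about 50% at 5 µM, limit read from the data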
# CYP2C19 act – activators of human cytochrome P450 2C19 | recombinant CYP2C19, luciferin-H EGE luminescence; stronger effect = higher value; 0 = fully inhibited enzyme, 1 = untreated enzyme | activation factor at 5 µM | 96,000 tested, under 10 active | AID 1025;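 active = activation factor of at least 2 at 5 µM in the primary screen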
# CYP2C9 act – CYP2C9 (human) activation; P11712; recombinant CYP2C9, luciferin-H conversion, luminescence; stronger effect = higher value; factor 1 = untreated enzyme, 0 = blocked; activation factor at 5 µM; 96,000 tested, 1.4% active; AID 1024;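 active = activation factor of 2 or more for CYP2C9 at a 5 µM dose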
# CYP2C19 inhib – inhibitors of human CYP2C19; P33261; CYP2C19 Supersomes, luciferin-H EGE luminescence, 30 min; inhibition, % at 5 µM; 96,000 tested, 21% active;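 active = CYP2C19 inhibition above a set limit at 5 µM in the primary screen, cut at about 50% in these data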
# Hits are given with their value; 0 = inactive; - = not tested or not shown. An excerpt weighted towards active compounds, which were near 27% of everything screened.
SMILES,sEH activator,sEH inh,CYP2C9 inhib,CYP2C19 act,CYP2C9 act,CYP2C19 inhib
O=C(CCC1CCCC1)NC1CCCCC1,0,0,0,0,0,57
O=S1(=O)C=C(Sc2nc3ccccc3s2)c2ccccc21,-,-,0,0,0,0
CCOc1ccc(NC(=O)CCC(=O)OC)cc1,0,0,0,0,0,0
O=c1c2ccccc2sn1-c1cc(S(=O)(=O)N2CCOCC2)ccc1N1CCOCC1,0,0,54,0,0,66
CCn1c(CSCc2ccc(C)cc2)nnc1SCC(=O)N1CCN(c2ccccc2)CC1,0,0,78,0,0,0
CCOCCCn1c(=N)c(C(N)=S)cc2c(=O)n3cccc(C)c3nc21,0,0,0,0,0,0
COc1ccc(-n2c(N3CCN(C)CC3)nc3sc4c(c3c2=O)CCCCC4)cc1,-,-,0,0,0,64
Cc1ccc(NC(=O)CSCC#N)cc1,0,0,0,0,0,0
COc1ccc(C(c2nnnn2C2CCCCC2)N2CCN(c3ccc(OC)cc3)CC2)cc1 (stereo not given),0,0,85,0,0,72
Cc1ccccc1OCC(=O)Nc1cccc(N(C)S(C)(=O)=O)c1,0,0,79,0,0,69
CCOCCCn1c(SCC(=O)Nc2ccc(C(N)=O)cc2)nc2ccccc2c1=O,0,0,0,0,0,56
COc1ccc(-n2nnnc2SCC(=O)c2cc3ccccc3o2)cc1,0,0,76,0,0,91
O=C(NCc1ccco1)c1noc2c1CCCCC2,0,0,0,0,0,0
CCOc1ccc(OCC(=O)Nc2ccc(S(=O)(=O)Nc3cc(C)nc(C)n3)cc2)cc1,0,0,0,0,0,0
O=C(Cc1ccccc1)N1CCc2ccccc21,0,0,0,0,0,82
Cc1ccc(-n2ncc3c(=O)n(Cc4cccnc4)cnc32)cc1,-,-,0,0,0,0
CC(C)(C)c1cc(/C=N/NC(=O)Cc2nc3ccccc3[nH]2)cc(C(C)(C)C)c1O,0,0,99.3,0,0,92.9
Cc1csc(-c2cnn(-c3ccccc3)c2NC(=O)c2cccc(F)c2)n1,0,0,0,0,0,0
Cc1cc2nc(SCC(=O)N(C)C)c3c(c2cc1C)CCCC3,0,0,0,0,0,0
O=C(CSc1ccccn1)Nc1nncs1,0,0,-,-,-,-
COc1ccc2c(c1)C=C(C(=O)NCc1ccc(Cl)cc1)CO2,0,0,62,0,0,53
CC1=NN(C(=O)c2ccc(C)cc2)C(O)(C(F)(F)OC(F)(F)F)C1 (stereo not given),0,0,0,0,0,0
CC(=O)N1CCC(=NNS(=O)(=O)c2cccc([N+](=O)[O-])c2)CC1,0,0,0,0,0,0
CCCCN(CC)S(=O)(=O)c1ccccc1,0,0,0,0,0,81.0
Cc1ccc2nc(NC(=O)CSc3nc4c(c(=O)n3C)SC(C)C4)sc2c1 (stereo not given),0,0,68,0,0,0
SMILES,sEH activator,sEH inh,CYP2C9 inhib,CYP2C19 act,CYP2C9 act,CYP2C19 inhib
Cc1ccc(-c2nnc(N(C)C(=O)c3ccccn3)s2)cn1,0,0,0,0,0,0
Cc1cc(=O)[nH]c(SCC(=O)c2c(N)n(C)c(=O)n(C)c2=O)n1,0,0,0,0,0,0
CCCC(c1nnnn1CCc1ccccc1)N1CCC(C(N)=O)CC1 (stereo not given),0,0,-,-,-,-
Cc1ccc(S(=O)(=O)NC(=O)NCc2ccccc2)cc1,0,0,0,0,0,0
OC(CN1CCN(c2cccc(C(F)(F)F)c2)CC1)c1c[nH]c2ccccc12 (stereo not given),0,0,0,0,0,0
CCOC(=O)Cc1csc2nc3sc(C)c(C)c3c(=O)n12,0,0,0,0,0,56
Cc1ccc(S(=O)(=O)N2CCCC2C(=O)Nc2ccc(O)cc2)cc1 (stereo not given),-,-,0,0,0,0
O=C(Nc1ccc2c(c1)CCC2)c1cnccn1,0,0,0,0,0,68
O=C(CSc1nnnn1-c1ccccc1)CSc1nnnn1-c1ccccc1,-,-,72,0,0,98
COc1cc2c(cc1OC)-c1cc(OCCN3CCOCC3)nc(=O)n1CC2,0,0,0,0,0,0
CC(=O)c1c(C)[nH]c(C(=O)Nc2cc(C)cc(C)c2)c1C,0,0,84,0,0,58
